In assay [1] the test system is Human papillomavirus type 1a protein E7 (residues 44-93). As to the kind of experiment: HPV1a E7 fragment binders on microarrays, primary screen, biochemical, small-molecule microarray, residues 44-93, 635 nm fluorescence (AID 1108).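 Note: E7 fragment applied at 1 µg/mL in TBST for 1 h at 4 C; score combines spot fluorescence with its signal to noise ratio.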 The note with it: small-molecule microarray binding, fluorescence 635 nm; higher = more signal.
A short description of assay [2]: modulators of HCV replicon luciferase signal, primary screen, HCV replication inhibitor project, Huh7 cells, luciferase reporter (AID 1109).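 Note: huh7 hepatoma cells harbouring a luciferase neomycin HCV replicon reporter; luciferase luminescence as measure of HCV replicon replication; test concentration not given here.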 The note with it: 48 h, higher = more signal.
Assay [3] has as its target Left-right determination factor 2 (Homo sapiens) (UniProt O00292). The assay is described as follows: LEFTY2 binders on small-molecule microarrays, primary screen, biochemical, small-molecule microarray, 635 nm fluorescence scan (AID 1110). The note with it: LEFTY2 binding, higher = more signal.
Assay [4] has as its target Calmodulin-1 (Homo sapiens) (UniProt P0DP23). As to the kind of experiment: CALM1 binders on microarrays, EGTA buffer, profiling panel, biochemical, small-molecule microarray, Cy5-labelled CALM1 (AID 1111).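 Note: labelled calmodulin applied in Tris saline Tween buffer holding calcium plus EGTA and DTT.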 The note with it: Cy5-CALM1 binding fluorescence, higher = more signal.
Assay [5] has the same target. As to the kind of experiment: calcium-bound CALM1 binders on microarrays, profiling panel, artefact control for SMM control-protein annotation, biochemical, small-molecule microarray, Cy5-labelled CALM1, plus calcium (AID 1112).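 Note: score merges spot fluorescence with signal to noise from triplicate slides.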 The note with it: Cy5-CALM1 binding fluorescence, higher = more signal.
The nature of assay [6]: small-molecule microarray binders of probe aWnt5a, primary screen, biochemical, biotinylated probe, 635/667 nm fluorescence (AID 1113).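 Note: score merges 667 nm fluorescence intensity with signal-to-noise per printed feature.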 To be noted: higher = more signal.
The nature of assay [7]: small-molecule microarray binders of probe aShh, primary screen, biochemical, biotinylated probe, 635/667 nm fluorescence (AID 1114).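 Note: probe is biotin-labelled aShh protein from a stem cell growth factor screen; measures binding of labelled protein to compounds printed on the slide; score merges feature fluorescence at 667 nm with signal-to-noise.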 To be noted: higher = more signal.
The nature of assay [8]: small-molecule microarray binders of probe aNog, primary screen, biochemical, biotinylated probe, 635/667 nm fluorescence (AID 1115).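 Note: probe is biotinylated aNog protein used at 0.15 µg/mL for 1 h at 4 C; z-score combines 667 nm fluorescence of each spot with its signal to noise.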 To be noted: higher = more signal.
Assay [9] has as its target Torsin-1A-interacting protein 1 (Homo sapiens) (UniProt Q5JTV8). As to the kind of experiment: LAP1 binders from COS7 cell lysate, primary screen, small-molecule microarray, 635/667 nm fluorescence (AID 1116). The note with it: COS7-hLAP1 lysate binding, 635 nm fluorescence, higher = more signal.
For assay [10], the target named is Alpha-bungarotoxin (Bungarus multicinctus) (UniProt P60615). The assay is described as follows: alpha-bungarotoxin binders on microarray, profiling panel, artefact control for SMM control protein annotation, biochemical, small-molecule microarray, Alexa647 label, 635/667 nm fluorescence (AID 1117). To be noted: alpha-BTX-A647 binding fluorescence, higher = more signal.

Structures are written as SMILES.

Torsin-1A-interacting protein 1 (Homo sapiens), sequence (Q5JTV8 whole entry, looked up): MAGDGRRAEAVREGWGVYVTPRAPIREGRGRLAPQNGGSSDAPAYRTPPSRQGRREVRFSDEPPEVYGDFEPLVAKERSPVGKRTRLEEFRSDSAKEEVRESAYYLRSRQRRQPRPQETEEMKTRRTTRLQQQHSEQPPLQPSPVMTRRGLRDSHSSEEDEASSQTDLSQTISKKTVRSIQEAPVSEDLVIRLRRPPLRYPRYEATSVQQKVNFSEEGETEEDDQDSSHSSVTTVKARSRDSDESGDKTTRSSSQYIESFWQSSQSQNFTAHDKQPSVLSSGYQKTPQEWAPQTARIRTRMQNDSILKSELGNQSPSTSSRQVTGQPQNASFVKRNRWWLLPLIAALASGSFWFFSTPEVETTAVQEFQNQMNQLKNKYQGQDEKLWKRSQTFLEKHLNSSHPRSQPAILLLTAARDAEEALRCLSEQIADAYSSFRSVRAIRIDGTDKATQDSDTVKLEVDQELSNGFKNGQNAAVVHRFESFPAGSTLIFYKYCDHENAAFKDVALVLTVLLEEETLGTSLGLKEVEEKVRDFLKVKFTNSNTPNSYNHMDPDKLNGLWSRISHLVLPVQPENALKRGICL
Left-right determination factor 2 (Homo sapiens), sequence (O00292 whole entry, looked up): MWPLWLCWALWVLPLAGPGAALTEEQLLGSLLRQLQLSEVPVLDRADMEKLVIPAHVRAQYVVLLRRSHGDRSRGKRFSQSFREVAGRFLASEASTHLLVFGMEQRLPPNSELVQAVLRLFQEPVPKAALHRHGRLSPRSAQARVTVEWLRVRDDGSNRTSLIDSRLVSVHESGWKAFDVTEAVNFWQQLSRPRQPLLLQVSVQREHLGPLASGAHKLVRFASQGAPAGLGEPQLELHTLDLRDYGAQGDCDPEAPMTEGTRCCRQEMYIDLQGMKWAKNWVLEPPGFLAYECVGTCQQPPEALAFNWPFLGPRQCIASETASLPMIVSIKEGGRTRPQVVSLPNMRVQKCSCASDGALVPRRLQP
Alpha-bungarotoxin (Bungarus multicinctus), sequence (P60615 whole entry, looked up): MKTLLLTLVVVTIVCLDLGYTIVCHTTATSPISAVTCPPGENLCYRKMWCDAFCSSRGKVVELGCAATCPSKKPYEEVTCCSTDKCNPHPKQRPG

As to `[N-]=[N+]=Nc1ccccc1C[C@@]1(C(=O)N2CCOCC2)N=C(c2ccc(OCCCO)cc2)O[C@@H]1c1ccccc1`, the composite z-score was 1 in [1]; -0.0238 in assay [3]; 1.37 in assay [4]; -0.258 in assay [5]; 0.291 in assay [6]; 0.771 in [7]. The composite z-score is -0.738 in [8], 1.43 in [9] and 1.39 in [10]. The compound also had a z-score in assay [2] of -1.57.
For the compound `CCOC(=O)C[C@H]1[C@H](OC(=O)c2ccc(C(=O)c3ccccc3)cc2)[C@@H](NC(=O)C2CCCCC2)c2cc(OCCCO)ccc2N1C(=O)c1ccc2ccccc2n1`, the composite z-score in assay [1] is 1.3; in assay [3], 0.752; in [4], 0.711; in assay [5] it was -0.102; in assay [6] it was 0.0552; in assay [7], -0.243. Moreover, the composite z-score in [8] is -0.244; in assay [9], 0.805; in [10], 0.673. Further, in [2], the z-score came out at 0.0574.
Consider `CC(C)c1ccc(NN2C(C(O)c3ccc(F)cc3)C=CC3C(=O)N(c4ccccc4)C(=O)C32)cc1` (stereo not given), for which the composite z-score in assay [1] is 1.44; in assay [3] it was 0.397; in assay [4] it was 1.24; in assay [5], -0.0298; in assay [6], 0.105; in [7], 0.246. In addition, the composite z-score in assay [8] amounted to 1.75; in [9], 0.305; in [10] it was 1.39. The z-score in assay [2] was -0.619.
Take `COc1ccc([Si](C)(C)[C@@H]2[C@@H](CC(=O)N(CCO)Cc3ccccc3)O[C@]3(C(=O)N(Cc4cccc(N5CCCCC5=O)c4)c4ccccc43)[C@H]2C)cc1`: the composite z-score is 0.846 in assay [1]; 0.478 in [3]; 0.822 in assay [4]; 0.645 in assay [5]; 0.0825 in assay [6]; 0.128 in [7]. Moreover, the figures for the composite z-score in [8], in assay [9] and in assay [10] were 1.73, 0.761 and 0.672, respectively. Also, the z-score in [2] is -3.89.
In the case of `CCCNC(=O)[C@@H]1c2ccccc2C(=O)N(Cc2ccc(OC(F)(F)F)cc2)[C@H]1c1ccc(CO)cc1`, the composite z-score in assay [1] is 0.957; in assay [3], -0.144; in [4] it was 0.222; in [5], 0.237; in assay [6], 0.0077; in assay [7], 0.292. The composite z-score in assay [8] came to 0.0303; in assay [9] it was 0.448; in [10] it was 0.102. This compound also gave a z-score in assay [2] of -0.808.
For `CCCC=C(CCC)[C@@H](NP(=O)(c1ccccc1)c1ccccc1)c1ccc(-c2ccccc2)cc1`, the composite z-score in [1] is 1.23; in assay [3] it was 0.53; in assay [4], 0.877; in assay [5], 0.796; in assay [6], 0.328; in assay [7] it was 0.972. Also, the composite z-score in [8] came out at 1.35; in [9] it was 0.946; in assay [10], 1.3. The compound further displayed a z-score in assay [2] of -2.72.
In the case of `CCCCC(O)C1C=CC2C(=O)N(C)C(=O)C2N1N(c1ccccc1)c1ccccc1` (stereo not given), the composite z-score in assay [1] is 0.447; in assay [3], 0.186; in [4] it was 2.06; in assay [5] it was 0.766; in assay [6], -0.0161; in assay [7], 0.393. Further, the composite z-score in assay [8] was 1.53; in assay [9], 1.41; in assay [10], 1.8. In assay [2], this compound showed a z-score of -0.991.
Take `N#Cc1ccc(NN2C(C(O)c3ccc(Br)cc3)C=CC3C(=O)N(c4ccccc4)C(=O)C32)cc1` (stereo not given): the composite z-score was -1.46 in [1]; 0.503 in assay [3]; 1.53 in [4]; 0.141 in assay [5]; 0.234 in assay [6]; 0.162 in assay [7]. In addition, the figures for the composite z-score in assay [8], in assay [9] and in assay [10] were 2.03, 1.14 and 2.36, respectively. In addition, in assay [2], the z-score is -0.431.
Turning to `COc1ccc([Si](C)(C)[C@H]2[C@H](CC(=O)N3Cc4ccccc4C[C@H]3CO)O[C@@]3(C(=O)N(Cc4ccc(N5CCOC5=O)cc4)c4ccccc43)[C@@H]2C)cc1`, the composite z-score is 0.559 in assay [1]; 0.843 in assay [3]; -0.766 in [4]; -0.665 in [5]; -0.0944 in assay [6]; -0.0769 in assay [7]. In addition, the results for the composite z-score in [8], in [9] and in assay [10] were -0.267, 0.612 and 1.22, respectively. The compound further showed a z-score in assay [2] of -4.15.
`C=CC[C@@H](OC(=O)Nc1ccc(OC)cc1)c1ccc(O)c(F)c1`: the composite z-score in assay [1] was 0.954; in assay [3] it was -0.784; in assay [4], -0.976; in [5] it was -0.427; in [6] it was -0.184; in assay [7], 0.0141. Further, the composite z-score in assay [8] is -0.0602; in [9], 1.55; in assay [10], -0.418. In addition, the z-score in [2] is -1.73.
Regarding `O=C1O[C@H](c2ccccc2)[C@H](c2ccccc2)N2[C@H]1[C@@H](C(=O)O)[C@]1(C(=O)Nc3ccc(C#CCCO)cc31)[C@H]2c1ccccc1OCCO`, the composite z-score in assay [1] was 1.24; in assay [3], -0.587; in assay [4], 0.4; in assay [5] it was 0.0772; in [6] it was -0.139; in assay [7], 0.0141. The composite z-score is -0.539 in assay [8], 0.182 in assay [9] and 0.649 in assay [10]. Further, the z-score in assay [2] is -0.488.
Take `COCCOC(=O)N1C(=O)[C@@]2(c3cc(C#CC4(O)CCCCCC4)ccc31)[C@H](C(=O)N1CCc3cc(OC)c(OC)cc3C1)[C@H]1C(=O)O[C@H](c3ccccc3)[C@H](c3ccccc3)N1[C@@H]2c1ccc(OCCO)cc1`: the composite z-score in [1] was 1.14; in assay [3] it was 0.805; in assay [4], 0.903; in [5], -0.392; in assay [6], -0.0685; in [7], -0.0011. Besides, the results for the composite z-score in assay [8], in assay [9] and in assay [10] were -0.136, 0.695 and 0.152, respectively. This compound also registered a z-score in [2] of -1.22.
On to `CS(=O)(=O)CCOC(=O)C1=CC(CCCO)=CC(c2ccc(CN3CCCC3)cc2)N(Cc2sc3ccccc3c2Cl)C=C1C(=O)OCCS(C)(=O)=O` (stereo not given), for which the composite z-score in assay [1] is 0.611; in assay [3], 1.12; in assay [4], 2.26; in assay [5] it was 0.91; in [6], -0.0297; in [7], 0.318. Besides, the composite z-score in assay [8] stood at 1.49; in [9] it was 2.83; in assay [10], 2.86. In [2], this compound registered a z-score of -2.64.
As to `COC(=O)C1=CC(CCCO)=CC(c2cccs2)N(C)C=C1C(=O)OC` (stereo not given), the composite z-score in assay [1] is 0.0867; in assay [3], -0.876; in [4], 0.127; in assay [5], 0.618; in assay [6] it was -0.0981; in assay [7] it was -0.165. In addition, the composite z-score in [8] was -0.0879; in [9], 0.044; in assay [10], 0.498. In assay [2], this compound returned a z-score of -1.31.
For the compound `CCOc1cc(C(O)C2C=CC3C(=O)NC(=O)C3N2Nc2ccc(Cl)cc2Cl)ccc1O` (stereo not given), the composite z-score is -1.7 in assay [1]; -1.18 in assay [3]; -0.07 in [4]; -0.0008 in [5]; -0.154 in [6]; 0.0062 in [7]. The results for the composite z-score in [8], in assay [9] and in assay [10] were 0.119, 0.0975 and -0.0945, respectively. For the same compound, in assay [2], the z-score came out at 0.822.
Regarding `C#Cc1cc2ccccc2oc1=O`, the composite z-score was -0.455 in [1]; -2.19 in assay [3]; -1.07 in assay [4]; -0.451 in assay [5]; -0.187 in assay [6]; 0.541 in assay [7]. In addition, the values for the composite z-score in assay [8], in [9] and in assay [10] were -0.396, -0.402 and -1.65, respectively. For the same compound, the z-score in [2] was -3.88.
`C=C[C@H](C)[C@H](OC(=O)Nc1ccc(SC)cc1)c1ccc(OCCO)cc1`: the composite z-score in [1] was 0.248; in assay [3] it was -0.0482; in [4] it was 0.272; in assay [5] it was -0.037; in assay [6] it was -0.183; in assay [7], 0.142. Also, the composite z-score stood at 0.576 in [8], 1.6 in assay [9] and 1.58 in [10]. The compound further came in with a z-score in assay [2] of -1.19.

The values are drawn from PubChem BioAssay.
